Test results taken from PubChem BioAssay AID652062 (Broad Institute, 2013).
In all, about 1,400 compounds went through this assay and about 1,100 (79%) were called active.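 How the source made its calls: active means fitted half-maximal concentration of a falling signal no higher than twice the top valid dose in every test run; inconclusive means runs disagree, or flat partial inhibition, or poor fit; inactive means every run inactive: flat, wrong direction, or potency beyond limit.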 So high a share suggests a set chosen from earlier hits. Only a sample is shown. Measured potencies and affinities stand elsewhere.

Experiment: HIV-1 AD8 envelope cell-cell fusion blockers – cherry-pick, dose response (AID 652062)
Settings: HeLa-AD8 Env / CEM-CCR5 cell fusion, luciferase; at 35 µM (top of the series) unless noted

Point of comparison: `CC(C)CN(C(=O)c1ccc(S(=O)(=O)N2CCCCC2)cc1)C1CCS(=O)(=O)C1` (configuration not stated), activity change, negative = inhibition -25.2%. Against it:
- CNC[C@@H]1Oc2c(N)cccc2C(=O)N([C@@H](C)CO)C[C@@H]1C — higher, -6.55%
- C[C@H]1CN([C@@H](C)CO)C(=O)c2cccc(NC(=O)C3CCCCC3)c2O[C@H]1CN(C)S(C)(=O)=O — higher, 43.4%
- C[C@@H]1CN([C@H](C)CO)C(=O)c2cccc(NC(=O)c3cnccn3)c2O[C@H]1CN(C)Cc1ccccc1 — higher, 8.76%
- COc1ccccc1N/C(N)=N/c1nc(CSc2ccc(C)cc2)cc(=O)[nH]1 — lower, -51.5%
- CCOC(=O)c1ccc(NC2c3ncccc3C(=O)N2Cc2ccc(F)cc2)cc1 (configuration not stated) — lower, -27%
- CCOC(=O)C1=C(C)N=C2c3ccccc3C(=O)C2C1c1ccc(Cl)cc1 (configuration not stated) — lower, -84.7%
- CC(CCc1ccco1)NC(=O)CCc1nnc2ccc(NCc3ccccc3Cl)nn12 (configuration not stated) — higher, 87.2%
- COc1cccc(S(=O)(=O)N[C@H]2CC[C@@H](CCN)O[C@@H]2CO)c1 — higher, 11.2%
- COc1cccc(S(=O)(=O)N[C@@H]2CC[C@H](CCN)O[C@H]2CO)c1 — higher, 3.96%
- CCCNC(=O)C[C@@H]1C[C@H]2c3cc(NC(=O)c4cccnc4)ccc3O[C@H]2[C@H](CO)O1 — higher, 6.61%
- COc1ccccc1CNC(=O)C[C@H]1C[C@@H]2c3cc(NC(=O)c4cccnc4)ccc3O[C@@H]2[C@@H](CO)O1 — higher, 64.7%
- CCN(CC)C(=O)c1ncn2c1C(=O)NC[C@@H]2C — lower, -31.4%
- CC1CCN(C(=O)c2ncn3c2C(=O)NC[C@@H]3C)CC1 — higher, 15.1%
- CCC(=O)N(C)C[C@H]1Oc2cc(/C=C/c3ccccc3)ccc2S(=O)(=O)N([C@@H](C)CO)C[C@H]1C — lower, -29.3%
- C[C@@H]1CN([C@@H](C)CO)S(=O)(=O)c2ccc(-c3ccc(F)cc3)cc2O[C@H]1CN(C)C(=O)C1CCCCC1 — lower, -27.8%
- C[C@@H]1CN([C@H](C)CO)S(=O)(=O)c2ccc(C#Cc3cccc(F)c3)cc2O[C@@H]1CN(C)C(=O)CN1CCOCC1 — higher, 80.2%
- Cc1ccc(C(=O)NCc2ccccn2)cc1S(=O)(=O)N1CCCCC1 — higher, 24.4%
- Cc1ccc(S(=O)(=O)N(C)C[C@H]2Oc3ccc(NC(=O)Nc4cccc5ccccc45)cc3C(=O)N([C@H](C)CO)C[C@@H]2C)cc1 — higher, 64%
- CCC(=O)Nc1ccc2c(c1)C(=O)N(C)C[C@@H](OC)[C@H](C)CN(C(=O)CC)[C@@H](C)CO2 — higher, 44.7%
- CCCC(=O)Nc1ccc2c(c1)OC[C@H](C)N(Cc1ccncc1)C[C@H](C)[C@H](OC)CN(C)C2=O — higher, -9.34%
- CO[C@H]1CN(C)C(=O)c2ccc(NC(=O)C3CC3)cc2OC[C@@H](C)N(C(C)=O)C[C@@H]1C — higher, 20%
- CO[C@H]1CN(C)C(=O)c2cc(NS(=O)(=O)c3ccc(Cl)cc3)ccc2OC[C@@H](C)N(C)C[C@@H]1C — higher, 45%
- CO[C@@H]1CN(C)C(=O)c2ccc(NS(C)(=O)=O)cc2OC[C@@H](C)N(C(=O)C2CCCCC2)C[C@H]1C — higher, 26.2%
- CCS(=O)(=O)Nc1ccc2c(c1)C(=O)N(C)C[C@H](OC)[C@@H](C)CN(C(=O)C1CCC1)[C@H](C)CO2 — higher, 25.1%
- CCCC(=O)Nc1ccc2c(c1)OC[C@@H](C)N(C(=O)CN(C)C)C[C@H](C)[C@@H](OC)CN(C)C2=O — higher, -23.4%
- CCCC(=O)Nc1ccc2c(c1)C(=O)N(C)C[C@@H](OC)[C@@H](C)CN(Cc1nccs1)[C@@H](C)CO2 — higher, 33.3%
- CO[C@@H]1CN(C)C(=O)c2ccc(NC(C)=O)cc2OC[C@@H](C)N(Cc2cncnc2)C[C@@H]1C — higher, 15.1%
- CO[C@H]1CN(C)C(=O)c2cc(NC(C)=O)ccc2OC[C@@H](C)N(Cc2nccs2)C[C@H]1C — higher, 20%
- COc1ccccc1C(=O)Nc1ccc2c(c1)OC[C@H](C)N(C(C)=O)C[C@H](C)[C@H](OC)CN(C)C2=O — higher, -17.7%
- COc1ccccc1S(=O)(=O)Nc1ccc2c(c1)C(=O)N(C)C[C@@H](OC)[C@@H](C)CN[C@@H](C)CO2 — higher, -2.95%
- CO[C@@H]1CN(C)C(=O)c2cc(NS(=O)(=O)c3ccc(C)cc3)ccc2OC[C@H](C)N(C(=O)NC(C)C)C[C@@H]1C — higher, -8.46%
- CCOC(=O)CN1CCCc2nc(C)c(C)cc21 — higher, -11.4%
- Cc1ccc(Cn2nnnc2CN2CCC(c3nc4ccc(Cl)cc4[nH]3)CC2)cc1 — higher, 44.3%
- CC(=O)c1ccc([C@H]2C[C@@]34CN(C(=O)OC(C)(C)C)S(=O)(=O)[C@H]3C[C@H]2O4)cc1 — higher, -3.29%
- COc1ccc(C)cc1NC(=O)CCNS(=O)(=O)c1ccc2c(c1)CC(C)N2C(C)=O (configuration not stated) — higher, -17.8%
- CNC[C@@H]1Oc2ccc(NS(C)(=O)=O)cc2CC(=O)N([C@H](C)CO)C[C@H]1C — higher, 18.9%
- O=C(Nc1ccc(Cl)cn1)C1CCCN1S(=O)(=O)c1cccc2ccccc12 (configuration not stated) — lower, -67.5%
- CCCN1[C@H](C(=O)N[C@@H](C)c2ccccc2)[C@@H](CO)[C@@H]2Cn3c(ccc(-c4cccc(F)c4)c3=O)[C@@H]21 — higher, 99.2%
- Cc1nc2ccccc2c2oc(C(=O)NCc3ccc4c(c3)OCO4)cc12 — lower, -50%
- CCc1ccc(-c2nc(CN3CCC(C(=O)NCCc4ccc(OC)c(OC)c4)CC3)c(C)o2)cc1 — higher, -25.1%
- O=C(Cc1ccccc1)N[C@@H]1C=C[C@H](CC(=O)N2CCCCC2)O[C@@H]1CO — higher, -10.8%
- Cc1ccc(S(=O)(=O)N[C@@H]2CC[C@H](CCNC(=O)c3ccccc3F)O[C@H]2CO)cc1 — higher, 23.6%
- COc1ccc(S(=O)(=O)N[C@H]2C=C[C@H](CC(=O)N3CCN(c4ccccc4)CC3)O[C@@H]2CO)cc1 — lower, -26.4%
- COCc1[nH]nc2c1C(c1ccc(F)cc1)N(Cc1ccccc1)C2=O (configuration not stated) — higher, 11.7%
- O=C(Nc1ccc(F)cc1)Nc1ccc2c(c1)[C@H]1C[C@@H](CC(=O)N3CCCCC3)O[C@H](CO)[C@H]1O2 — higher, 57.6%
- CS(=O)(=O)N(Cc1ccc(Cl)cc1)c1ccc(C(=O)NCCC2=CCCCC2)cc1 — higher, -7.87%
- CC(=O)OC1c2ccccc2C(=O)N1c1ccccc1C (configuration not stated) — higher, -15.7%
- Cc1ccc(C2CC(=O)c3cnc(N4CCc5ccccc5C4)nc3C2)cc1 (configuration not stated) — higher, 0.787%
- CCNC(=O)C[C@H]1CC[C@@H]2[C@@H](COc3ccc(NC(=O)Cc4cccs4)cc3C(=O)N2C)O1 — higher, 66.7%
- COCC(=O)Nc1ccc2c(c1)C(=O)N(C)[C@H]1CC[C@H](CC(=O)NC3CCCC3)O[C@H]1CO2 — higher, 17%
- Cc1nn(C)cc1NC(=O)C[C@H]1CC[C@@H]2[C@@H](COc3ccc(NC(=O)C4CCC4)cc3C(=O)N2C)O1 — higher, -24.8%
- CN1C(=O)c2cc(NC(=O)NC3CCCC3)ccc2OC[C@@H]2O[C@H](CC(=O)NC3CCC3)CC[C@@H]21 — higher, -5.79%
- CCNC(=O)Nc1ccc2c(c1)C(=O)N(C)[C@@H]1CC[C@@H](CC(=O)NCC3CCCCC3)O[C@@H]1CO2 — higher, -14.5%
- COc1ccc(NC(=O)C(=O)NCC2CCCN2S(=O)(=O)c2cccs2)cc1 (configuration not stated) — higher, 23.4%
- COc1ccc(OC)c(NC(=O)COc2ccc3c(c2)CCC3)c1 — higher, 43.3%
- O=C(NCCCc1nc2ccccc2[nH]1)c1ccco1 — lower, -25.6%
- C[C@H](O)[C@@H]1C(=O)N2CCc3c([nH]c4cccc(-c5ccccc5)c34)[C@@H]2C[C@@H]1N(C)C(=O)OCc1ccccc1 — higher, -17.1%
- C=C(C)CN(CC)c1nc(N)c2c(N)nc3c(c2c1C#N)CC(=O)N3C12CC3CC(CC(C3)C1)C2 — higher, 27.3%
- COC(=O)[C@@]1(Cc2ccc(F)cc2)[C@H]2c3cc(C(=O)N(C)C)n(CCO)c3C[C@H]2CN1C(=O)c1ccccc1 — higher, 39.7%

Point of comparison: `C[C@@H]1CN([C@H](C)CO)C(=O)c2cccc(NS(=O)(=O)c3ccc(Cl)cc3)c2O[C@H]1CN(C)CC1CCCCC1`, activity change, negative = inhibition 87% [at 8 µM]. Against it:
- C[C@H](CO)N1C[C@H](C)[C@H](CN(C)C(=O)Nc2ccccc2)Oc2c(NS(=O)(=O)c3ccc(F)cc3)cccc2C1=O — lower, 63.4% [at 8 µM]

Point of comparison: `CCCC#Cc1ccc2c(c1)O[C@@H](CN(C)C(=O)C1CCCCC1)[C@H](C)CN([C@H](C)CO)S2(=O)=O`, activity change, negative = inhibition 90.1% [at 16 µM]. Against it:
- O=C(Nc1cc2c3c(c1)CC(=O)N3CCC2)c1ccc(Cl)cc1 — higher, 197% [at 16 µM]
- CC(C)C#Cc1ccc2c(c1)O[C@@H](CN(C)C(=O)C1CCCCC1)[C@H](C)CN([C@H](C)CO)S2(=O)=O — lower, 41.8% [at 16 µM]
- Cc1ccc(-c2ccc3c(c2)O[C@@H](CN(C)C(=O)C2CCCCC2)[C@H](C)CN([C@H](C)CO)S3(=O)=O)cc1 — lower, 53.1% [at 16 µM]
- COc1ccccc1CCNCc1ccc(OC)c(OCc2ccccc2)c1 — lower, 45.9% [at 16 µM]
